Source: PubChem (several laboratories)
CYP2C9 act – activators of human CYP2C9; recombinant CYP2C9, luciferin-H conversion, luminescence; active compounds read high; factor 1 = untreated enzyme, 0 = blocked; activation factor at 5 µM; hit rate 1.4% among 96,000;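 active means activation factor of 2 or more for CYP2C9 at a 5 µM dose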;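 further: 0 = sulfaphenazole-blocked wells and 1 = vehicle-only wells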
sEH inhibitor – blocks human soluble epoxide hydrolase activity; recombinant human sEH enzymatic activity assay; inhibition, % at 2 µM; hit rate 0.34% among 91,000; in the data active means inhibition above about 80%
sEH act – soluble epoxide hydrolase (human) activation | P34913 | purified human sEH enzymatic activity, activator screen | activation, % at 2 µM | hit rate 0.04% among 91,000; in the data active means activation above about 37%
CYP2C19 inh – inhibitors of human CYP2C19; P33261; CYP2C19 Supersomes, luciferin-H EGE luminescence, 30 min; inhibition, % at 5 µM; hit rate 21% among 96,000; AID 778;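 active means CYP2C19 inhibition above a set limit at 5 µM in the primary screen, cut at about 50% in these data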;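 further: plate controls were negative control wells for no effect and 2.5 mM tranylcypromine positive control for full effect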
Target sequence (P33261 whole entry, looked up): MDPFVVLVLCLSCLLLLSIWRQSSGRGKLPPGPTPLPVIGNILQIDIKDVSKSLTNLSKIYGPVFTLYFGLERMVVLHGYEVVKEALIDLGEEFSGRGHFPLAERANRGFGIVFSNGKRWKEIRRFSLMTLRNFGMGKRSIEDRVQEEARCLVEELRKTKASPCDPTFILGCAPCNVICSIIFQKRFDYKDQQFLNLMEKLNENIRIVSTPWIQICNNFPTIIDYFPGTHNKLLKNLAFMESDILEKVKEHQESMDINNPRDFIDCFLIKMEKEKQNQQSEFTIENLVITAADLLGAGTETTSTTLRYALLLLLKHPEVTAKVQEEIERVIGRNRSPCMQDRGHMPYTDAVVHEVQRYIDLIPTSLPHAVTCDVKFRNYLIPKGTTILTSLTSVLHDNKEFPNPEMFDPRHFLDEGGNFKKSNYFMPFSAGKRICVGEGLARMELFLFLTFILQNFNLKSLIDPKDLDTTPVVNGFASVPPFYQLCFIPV
CYP2C19 act – increases human CYP2C19 enzyme activity | P33261 | recombinant CYP2C19, luciferin-H EGE luminescence; active compounds read high; 0 = fully inhibited enzyme, 1 = untreated enzyme | activation factor at 5 µM | 96,000 tested, under 10 active | AID 1025;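 active means activation factor of at least 2 at 5 µM in the primary screen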;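 further: 0 = wells with 2.5 mM tranylcypromine and 1 = vehicle-only wells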
CYP2C9 inhib – inhibitors of human CYP2C9 | CYP2C9 Supersomes, luciferin-H conversion, luminescence | hit rate 20% among 96,000 | inhibition, % at 5 µM | P11712;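 active means blocking of liver enzyme CYP2C9 beyond about 50% at 5 µM, limit read from the data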
* marks the source's active call; other numbers are inactive results. Only some compounds are listed: those with a hit (about 27% of all), similar ones and a draw of the others.

`Clc1ccccc1-c1nnc2sc(-c3ccncc3)nn12` gave CYP2C9 act 0.7, sEH inhibitor -6.1, sEH act 4.5, CYP2C19 inh 80.5*, CYP2C19 act 0.2 and CYP2C9 inhib 34.5.
`O=c1[nH]c2c(s1)C(c1ccccc1)C1C3CCC(C3)C1S2` (centres undefined) gave CYP2C9 act 1.1, sEH inhibitor 27.4, sEH act -27.6, CYP2C19 inh 24.1, CYP2C19 act 0.8 and CYP2C9 inhib -6.1.
Screening Cc1ccc2cccc(S(=O)(=O)Nc3ccc4c(c3)OCO4)c2n1 returned CYP2C9 act 0.7, sEH inhibitor 0.6, sEH act -0.5, CYP2C19 inh 100.0*, CYP2C19 act 0 and CYP2C9 inhib 25.1.
CSc1nc(-c2ccccc2)nn1S(=O)(=O)c1ccccc1 was read as sEH inhibitor -13.2 and sEH act 17.0.
Cc1ccc(S(=O)(=O)c2c(N)n(Cc3ccco3)c3nc4ccccc4nc23)cc1 was read as CYP2C9 act 0.3, sEH inhibitor -4.9, sEH act 4.4, CYP2C19 inh 36.4, CYP2C19 act 0.6 and CYP2C9 inhib 68.6*.
For Cc1ccc(CC(=O)Nc2ccccc2N2CCOCC2)cc1C the results were CYP2C9 act 0.2, sEH inhibitor -7.3, sEH act 6.1, CYP2C19 inh 39.7, CYP2C19 act 0.6 and CYP2C9 inhib 83.2*.
COc1ccc(-c2nc(CSCC(=O)N3CCN(C(=O)c4ccco4)CC3)c(C)o2)cc1OC was read as CYP2C9 act 0.6, sEH inhibitor -2.3, sEH act 4.6, CYP2C19 inh 39.7, CYP2C19 act 0.6 and CYP2C9 inhib 39.4.
CSc1nnc(N(CCC#N)CCC#N)s1 was read as CYP2C9 act 0.9, sEH inhibitor -9.2, sEH act 9.0, CYP2C19 inh -6.9, CYP2C19 act 1.1 and CYP2C9 inhib 9.3.
Cc1ccccc1C(=O)NCc1ccncc1 was read as CYP2C9 act 0.7, sEH inhibitor 0.2, sEH act -2.0, CYP2C19 inh 9.6, CYP2C19 act 0.9 and CYP2C9 inhib 27.6.
Screening CCOc1ccc(-c2nnc(-c3ccccc3)n2-c2ccccc2)cc1 returned CYP2C9 act 0.3, sEH inhibitor -3.1, sEH act 0.1, CYP2C19 inh 27.8, CYP2C19 act 0.7 and CYP2C9 inhib 65.2*.
For CC(C)c1nnc(NC(=O)CCC(=O)NCc2ccc3c(c2)OCO3)s1 the results were CYP2C9 act 0.9, sEH inhibitor -1.5, sEH act 3.0, CYP2C19 inh 0.6, CYP2C19 act 1 and CYP2C9 inhib 11.5.
Screening O=C1CSC(=Nc2cc(Cl)ccc2Cl)N1 returned CYP2C9 act 0.3, sEH inhibitor -3.4, sEH act 3.5, CYP2C19 inh 12.9, CYP2C19 act 0.9 and CYP2C9 inhib 72.2*.
Screening CCCCNS(=O)(=O)c1ccc(OC)cc1 returned CYP2C9 act 0.9, sEH inhibitor 10.5, sEH act -8.7, CYP2C19 inh 37.1, CYP2C19 act 0.6 and CYP2C9 inhib 9.0.
Cc1sc(-c2ccccn2)nc1OC(=O)c1cccc(Cl)c1Cl was read as CYP2C9 act 0.3, sEH inhibitor 9.1, sEH act -10.0, CYP2C19 inh -2.2, CYP2C19 act 1 and CYP2C9 inhib 71.8*.
Screening c1ccc(-c2nnc(Cn3c4ccccc4c4nc5ccccc5nc43)o2)cc1 returned sEH inhibitor 1.1 and sEH act -1.4.
For O=C(Nc1ccccc1C(F)(F)F)N1CCN(c2ccc3nnc(-c4ccc(F)cc4)n3n2)CC1 the results were CYP2C9 act 0.3, CYP2C19 inh 22.7, CYP2C19 act 0.8 and CYP2C9 inhib 65.4*.
Screening CS(=O)(=O)N1CCN(Cc2ccc(C(F)(F)F)cc2)CC1 returned CYP2C9 act 1.4, sEH inhibitor 11.9, sEH act -13.6, CYP2C19 inh 41.6, CYP2C19 act 0.6 and CYP2C9 inhib -42.0.
For Cn1c(=O)cc(OCC(=O)N2CCC(N3CCCCC3)CC2)c2ccccc21 the results were CYP2C9 act 1.2, CYP2C19 inh -22.3, CYP2C19 act 1.2 and CYP2C9 inhib -16.9.
